Test systems include NCI-H23 lung; NCI-H226 lung; NCI-H322M lung; HOP-62 NSCLC; NCI-H460 lung; HOP-92 NSCLC; NCI-H522 lung; A549/ATCC NSCLC; 786-0 renal; COLO 205 colon.
Holding throughout (test): NCI-60 one-dose screen, 48 h (100 = growth as untreated, 0 = no growth, -100 = all killed)
What all share (settings): 10 µM unless noted

This is part of a sample that, as a whole, favours compounds with a hit. Of some 83,000 tested, about 20% had one in any assay.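 Growth was measured after 48 h exposure to one concentration of compound in 96-well plates. Values under 10 count as active.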 A number with no mark means an inactive call. Calls of active or inactive are those of the source.

`O=NNc1ccccn1`: the growth with NCI-H23 lung is 79.4%; with NCI-H226 lung it was 91.1%; in the experiment on NCI-H322M lung, 126%; in the experiment on HOP-62 NSCLC, 90.3%; in the experiment on NCI-H460 lung, 41.7%; in the experiment on HOP-92 NSCLC, 92.1%. The growth in the experiment with NCI-H522 lung is 64.3%; in the experiment on A549/ATCC NSCLC, 95.1%; in the experiment on 786-0 renal, 106%; with COLO 205 colon, 95.8%.
For `NC(N)=N/N=C\c1c[nH]c2ccc(Br)cc12`, the growth in the experiment with NCI-H23 lung was 86.3%; in the experiment on NCI-H226 lung, 69.2%; with NCI-H322M lung it was 87.9%; with HOP-62 NSCLC it was 83.5%; with NCI-H460 lung it was 102%; in the experiment with HOP-92 NSCLC, 37.9%. In addition, the growth in the experiment with NCI-H522 lung is 81%; in the experiment on A549/ATCC NSCLC it was 92.5%; in the experiment with 786-0 renal, 78.6%; with COLO 205 colon, 84.5%.
For `O=C1C2CCC1C(N1CCCC1)CC2` (stereo not given), the growth in the experiment with NCI-H23 lung was 105%; in the experiment on NCI-H226 lung, 95.9%; with NCI-H322M lung, 92.5%; with HOP-62 NSCLC, 101%; in the experiment on NCI-H460 lung it was 103%; in the experiment on HOP-92 NSCLC, 85.5%. Further, the growth in the experiment with NCI-H522 lung is 94.9%; with A549/ATCC NSCLC, 97.8%; with 786-0 renal, 98.4%; in the experiment with COLO 205 colon, 107%.
`CC(=O)O[C@H]1C(=O)[C@@]2(C)[C@H]([C@H](OC(=O)c3ccccc3)[C@]3(O)C[C@H](OC(=O)[C@H](OC(=O)OCC4COC(C)(C)O4)[C@@H](NC(=O)c4ccccc4)c4ccccc4)C(C)=C1C3(C)C)[C@]1(OC(C)=O)CO[C@@H]1C[C@@H]2O` (stereo not given in full): the growth in the experiment on NCI-H23 lung was 37.8%; in the experiment with NCI-H226 lung, 72.8%; with NCI-H322M lung, 40.6%; in the experiment on HOP-62 NSCLC it was 48.1%; in the experiment with NCI-H460 lung it was 13.1%; in the experiment with HOP-92 NSCLC it was 74%. Moreover, the growth in the experiment with NCI-H522 lung is 38.7%; in the experiment on A549/ATCC NSCLC it was 30%; in the experiment with 786-0 renal, 54.2%; with COLO 205 colon it was 7.19% (active).
For `C=COC(=O)CCN1CC1`, the growth with NCI-H23 lung is 100%; in the experiment on NCI-H226 lung it was 98.9%; with NCI-H322M lung, 102%; in the experiment on HOP-62 NSCLC, 95%; in the experiment with NCI-H460 lung it was 105%; in the experiment on HOP-92 NSCLC, 111%. Moreover, the growth is 107% with NCI-H522 lung, 102% in the experiment on A549/ATCC NSCLC, 110% in the experiment on 786-0 renal and 114% in the experiment with COLO 205 colon.
Take `Oc1c(O)c(Cl)c(Cl)c(Cl)c1Cl`: the growth in the experiment on NCI-H23 lung is 26.7%; with NCI-H226 lung, 36.8%; with NCI-H322M lung, 44.5%; with HOP-62 NSCLC, 40.1%; in the experiment with NCI-H460 lung it was 15.4%; in the experiment on HOP-92 NSCLC, 1.08% (active). Also, the growth is -19.6% (active) in the experiment with NCI-H522 lung, 20.5% in the experiment on A549/ATCC NSCLC, 57.2% in the experiment with 786-0 renal and 69.8% in the experiment on COLO 205 colon.
As to `O=[N+]([O-])CC(c1ccccc1Cl)c1c(-c2ccccc2)[nH]c2ccccc12` (stereo not given), the growth in the experiment on NCI-H23 lung is 53.8%; in the experiment with NCI-H226 lung it was 30.9%; in the experiment with NCI-H322M lung, 42.7%; with HOP-62 NSCLC, 30.3%; in the experiment on NCI-H460 lung it was 22.9%; in the experiment with HOP-92 NSCLC, 36.1%. The growth in the experiment on NCI-H522 lung was -10.9% (active); in the experiment on A549/ATCC NSCLC, 31.5%; in the experiment with 786-0 renal, 25.2%; with COLO 205 colon it was 15%.
Take `Cc1ccc(Nc2nc3c(s2)C2=CC[C@@H]4[C@H](CC[C@]5(C)C(=O)CC[C@@H]45)[C@@]2(C)CC3)cc1`: the growth in the experiment on NCI-H23 lung is 58.4%; in the experiment with NCI-H226 lung it was 69.5%; in the experiment with NCI-H322M lung, 61.8%; with HOP-62 NSCLC, 43.4%; with NCI-H460 lung it was 38.9%; in the experiment on HOP-92 NSCLC it was 78.6%. For the same compound, the growth is 56.3% in the experiment on NCI-H522 lung, 55.8% in the experiment on A549/ATCC NSCLC, 9.1% (active) with 786-0 renal and 63.5% in the experiment with COLO 205 colon.
For the compound `Nc1nc([Se])c2ncn(C3OC(CO)C(O)C3O)c2n1` (stereo not given), the growth in the experiment with NCI-H23 lung is 51%; with NCI-H226 lung, 78.5%; with NCI-H322M lung, 84.3%; with HOP-62 NSCLC it was 12.3%; in the experiment with NCI-H460 lung it was 27.4%; in the experiment on HOP-92 NSCLC, 43%. The growth with NCI-H522 lung was 71.6%; with A549/ATCC NSCLC, 102%; in the experiment on 786-0 renal it was 29.4%; in the experiment on COLO 205 colon it was 124%.
With `CC12CCC3C(CCC4=CC(=O)CCC43CF)C1CCC2=O` (stereo not given), the growth in the experiment with NCI-H23 lung is 106%; with NCI-H226 lung, 111%; in the experiment with NCI-H322M lung, 102%; in the experiment with HOP-62 NSCLC, 124%; in the experiment on NCI-H460 lung, 109%; with HOP-92 NSCLC, 114%. Also, the growth with NCI-H522 lung is 87.3%; in the experiment with A549/ATCC NSCLC, 99.3%; in the experiment with 786-0 renal, 106%; with COLO 205 colon, 135%.
In the case of `COc1ccc(S(=O)(=O)Nc2c(/C=C\c3cc(OC)c(OC)c(OC)c3)ccc(OC)c2O)cc1OC`, the growth in the experiment with NCI-H23 lung is 33.2%; with NCI-H226 lung, 29%; with NCI-H322M lung, 44.3%; in the experiment with HOP-62 NSCLC it was 71.5%; with NCI-H460 lung, 5.24% (active); in the experiment on HOP-92 NSCLC, 30.5%. The growth is -9.02% (active) in the experiment with NCI-H522 lung, 20.9% in the experiment on A549/ATCC NSCLC, 14% in the experiment with 786-0 renal and -39.3% (active) in the experiment on COLO 205 colon.
Regarding `C[C@@H]1O[C@@H](O[C@H]2C[C@@H](O)[C@]3(CO)C4C(CC[C@]3(O)C2)[C@@]2(O)CC[C@H](C3=CC(=O)OC3)[C@@]2(C)C[C@H]4O)[C@H](O)[C@H](O)[C@H]1O` (stereo not given in full), the growth was -67.1% (active) in the experiment with NCI-H23 lung; -72.3% (active) in the experiment with NCI-H226 lung; -64.5% (active) in the experiment with NCI-H322M lung; -99.5% (active) in the experiment on HOP-62 NSCLC; -75.9% (active) in the experiment on NCI-H460 lung; -0.733% (active) in the experiment on HOP-92 NSCLC. Besides, the growth with NCI-H522 lung was -54.4% (active); with A549/ATCC NSCLC it was -91.4% (active); in the experiment with 786-0 renal, -95.3% (active); with COLO 205 colon, -84.2% (active).
On to `N#CC1C(C#N)C2CCC1C1C2N1c1ccccc1` (stereo not given), for which the growth in the experiment on NCI-H23 lung is 117%; in the experiment with NCI-H226 lung it was 101%; in the experiment on NCI-H322M lung it was 92.3%; in the experiment on HOP-62 NSCLC, 97.4%; in the experiment on NCI-H460 lung, 108%; in the experiment on HOP-92 NSCLC, 74.5%. The growth in the experiment on NCI-H522 lung is 108%; in the experiment on A549/ATCC NSCLC, 126%; with 786-0 renal, 107%; in the experiment with COLO 205 colon, 103%.

For the origin of these results see PubChem BioAssay (NCI).
